Reference: PubChem BioAssay AID651640 (Broad Institute, 2012)
The whole screen tested about 350,000 compounds, of which about 6,000 (1.7%) were called active. Not shown: some 5% with an inconclusive outcome. The sample holds actives, similar compounds and a random draw of the others, so the mix is not that of the screen. Values without a mark were called inactive. No stated cut-off is given here; in the data, active means CPE inhibition above about 20% (passing the limit was not always enough); inconclusive means no clear call, values can overlap the other calls; tested in BHK-21 cells.

Assay: inhibitors of DENV2 cytopathic effect, primary screen, cell-based, plate reader, single concentration (AID 651640);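 further: 0% = median of neutral control wells and 100% = median of positive control wells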
Conditions: DENV2-infected cells, cytopathic effect rescue, at 9.99 µM, stronger effect = higher value

First: Cc1ccc(S(=O)(=O)N2C[C@@H](O)COC[C@@H]3O[C@@H](CC(=O)N[C@H]4CCN(Cc5ccccc5)C4)CC[C@H]32)cc1
Second: O=C(CC1CC1)N1[C@H](CO)[C@@H]2c3ccccc3N(S(=O)(=O)c3ccc(F)cc3)C[C@@H]21
The CPE inhibition of the first is lower: -6.36% for the first, -3.84% for the second.

Compared with `C/C=C/c1ccccc1[C@H]1[C@@H](C#N)N(c2nc(CC)cs2)[C@@H]1CO`, `O=C(Nc1ccccc1)N1C[C@H]2[C@@H](c3ccccc31)[C@@H](CO)N2Cc1cocn1` is higher in CPE inhibition: -4.18% for the first, -3.04% for the second.

Going from `O=C(CSc1nc2ccccc2c(=O)n1-c1ccccc1F)N1CCOCC1` to `O=C(CSc1nc2ccccc2c(=O)n1-c1ccc(F)cc1)NC1CC1`, the CPE inhibition falls from 3.85% to -10.2%.

First: CC(=O)N1[C@H](CO)[C@H](c2ccccc2)C12CN(C(=O)c1ccccn1)C2
Second: CN1c2ccc(-c3ccccc3)cc2[C@@H]2[C@@H](CCN2C(=O)c2ccccc2F)[C@@H]1CO
The CPE inhibition of the first is higher: 3.27% for the first, 1.36% for the second.

First: C=CCOc1c(CNn2cn[nH]c2=S)cccc1OC
Second: C=CCn1c(-c2ccccc2OCC)n[nH]c1=S
The CPE inhibition of the first is lower: -7.79% for the first, -1.21% for the second.

Going from `Nc1ncnc2c1ncn2[C@@H]1O[C@H](C(=O)N[C@@H](CCc2ccccc2)C(=O)N2CCCN(Cc3cccs3)CC2)[C@@H](O)[C@H]1O` to `C[C@H](CO)N1C[C@H](C)[C@H](CN(C)Cc2ccccc2)OCCCC[C@H](C)Oc2ccc(NC(=O)c3ccccc3)cc2C1=O`, the CPE inhibition rises from -8.03% to -7.82%.

First: COc1cccc(S(=O)(=O)N[C@H]2CC[C@H](CC(=O)NC3CCC3)O[C@H]2CO)c1
Second: COc1cccc(S(=O)(=O)N[C@H]2CC[C@@H](CC(=O)NCc3ccc(F)cc3)O[C@@H]2CO)c1
The CPE inhibition of the first is lower: -5.34% for the first, 2.23% for the second.

First: CO[C@@H]1CN(C)C(=O)c2ccc(NC(=O)c3ccccn3)cc2OC[C@@H](C)N(C(=O)C2CCCCC2)C[C@H]1C
Second: CO[C@@H]1CN(C)C(=O)c2cc(NC(C)=O)ccc2OC[C@@H](C)N(C(=O)NC2CCCCC2)C[C@H]1C
The CPE inhibition of the first is higher: -2.92% for the first, -11% for the second.

First: O=C(C[C@H]1CC[C@H](NC(=O)Nc2ccc(C(F)(F)F)cc2)[C@H](CO)O1)NCCN1CCCC1
Second: O=C(C[C@H]1CC[C@H](NC(=O)CCN2CCCCC2)[C@@H](CO)O1)Nc1ccccc1
The CPE inhibition of the first is higher: 1.56% for the first, -7.71% for the second.

Going from `NC(=O)c1ccc(Nc2ccc3nonc3c2[N+](=O)[O-])cc1` to `CCOc1ccccc1Nc1ccc(C(=O)O)cc1[N+](=O)[O-]`, the CPE inhibition rises from -0.407% to 2.94%.

First: CO[C@H]1CN(C)C(=O)c2ccc(NC(=O)c3cc(C)on3)cc2OC[C@@H](C)NC[C@@H]1C
Second: COc1ccccc1C(=O)Nc1ccc2c(c1)OC[C@@H](C)NC[C@H](C)[C@@H](OC)CN(C)C2=O
The CPE inhibition of the first is lower: -4.45% for the first, -3.53% for the second.

First: COc1cccc(-c2ccc([C@H]3[C@H](CO)N4CCCCN(S(=O)(=O)c5cccs5)C[C@@H]34)cc2)c1
Second: Cc1cccc(-c2ccc([C@H]3[C@H](CO)N4CCCCN(S(=O)(=O)c5cn(C)cn5)C[C@@H]34)cc2)c1
The CPE inhibition of the first is higher: -2.61% for the first, -11.9% for the second.

Going from `CCS(=O)(=O)N1CCCCN2[C@@H](CO)[C@@H](c3ccc(-c4ccccc4)cc3)[C@@H]2C1` to `O=S(=O)(Cc1ccccc1)N1CCCCN2[C@@H](CO)[C@@H](c3ccc(-c4ccc(F)cc4)cc3)[C@@H]2C1`, the CPE inhibition falls from 12.3% to -23%.

Compared with `CCNC(=O)[C@H]1[C@H](CO)[C@H]2Cn3c(cccc3=O)[C@H]2N1C(=O)C1CCCC1`, `CC=Cc1ccc2n(c1=O)C[C@@H]1[C@@H](CO)[C@H](C(=O)NC3CCCC3)[C@H]2N1C(=O)c1cnccn1` (mixture of isomers) is lower in CPE inhibition: 3.43% for the first, 2.52% for the second.

First: C[C@@H]1CCCCO[C@@H](CN(C)C(=O)C2CCCCC2)[C@H](C)CN([C@H](C)CO)C(=O)c2cc(NC(=O)Cc3ccccc3)ccc2O1
Second: C[C@@H]1CCCCO[C@H](CN(C)CC2CC2)[C@@H](C)CN([C@H](C)CO)C(=O)c2cc(NC(=O)Cc3ccccc3)ccc2O1
The CPE inhibition of the first is lower: -2.34% for the first, 13.5% for the second.

First: CN(C)CC(=O)N[C@@H]1CC[C@H](CC(=O)O)O[C@H]1CO
Second: O=C(C[C@@H]1CC[C@H](NC(=O)C2CCOCC2)[C@@H](CO)O1)Nc1ccccc1
The CPE inhibition of the first is higher: 8.44% for the first, 6.72% for the second.

Going from `C[C@@H](NC(=O)C[C@@H]1C=C[C@@H](NC(=O)CN2CCOCC2)[C@H](CO)O1)c1ccccc1` to `CN1c2ccc(Br)cc2[C@@H]2[C@@H](CCN2C(=O)Cc2ccccc2)[C@@H]1CO`, the CPE inhibition rises from -6.9% to 0.742%.

Compared with `CNC(=O)C[C@@H]1CC[C@@H]2[C@@H](COc3ccc(NC(=O)Cc4cccs4)cc3C(=O)N2C)O1`, `C[C@@H]1CN([C@H](C)CO)C(=O)c2cc(NC(=O)Cc3ccccc3)ccc2O[C@@H]1CN(C)CC1CCCCC1` is higher in CPE inhibition: -1.22% for the first, -0.335% for the second.

First: O=C(NC1CCCCC1)C1CCCN(S(=O)(=O)c2ccc(Br)s2)C1 (configuration not stated)
Second: O=C(C1CCN(S(=O)(=O)c2ccc(Br)s2)CC1)N1CCN(c2ccccc2)CC1
The CPE inhibition of the first is higher: 2.35% for the first, -4.17% for the second.

First: C[C@H](CO)N1C[C@H](C)[C@H](CN(C)CC2CCCCC2)Oc2ccc(NC(=O)C3CCCCC3)cc2C1=O
Second: C[C@@H]1CCCCO[C@@H](CN(C)CC2CCCCC2)[C@H](C)CN([C@H](C)CO)C(=O)c2cc(NC(=O)C3CCCCC3)ccc2O1
The CPE inhibition of the first is higher: 0.912% for the first, -14.3% for the second.

Compared with `C[C@H](CO)N1C[C@H](C)[C@@H](CN(C)Cc2ccc(C(=O)O)cc2)OCCCC[C@H](C)Oc2ccc(NC(=O)c3ccccc3)cc2C1=O`, `C[C@@H]1CCCCO[C@H](CN(C)Cc2ccccc2)[C@@H](C)CN([C@H](C)CO)C(=O)c2cc(NC(=O)Cc3ccccc3)ccc2O1` is lower in CPE inhibition: -2.18% for the first, -14% for the second.

Going from `C[C@@H]1CN([C@@H](C)CO)C(=O)c2cc(NC(=O)Cc3ccccc3)ccc2O[C@@H]1CN(C)CC1CCCCC1` to `CC(C)NC(=O)Nc1cccc2c1O[C@H](CN(C)Cc1ccccc1)[C@H](C)CN([C@H](C)CO)C2=O`, the CPE inhibition falls from 2.75% to 1.48%.

Compared with `Cc1ccccc1S(=O)(=O)N1CC(=O)N2[C@H](CO)[C@H](c3ccc(C#CC4CC4)cc3)[C@@H]2C1`, `COc1cccc(-c2ccc3n(c2=O)C[C@H]2[C@H](CO)[C@@H](C(=O)N4CCCCC4)N(C)[C@@H]32)c1` is higher in CPE inhibition: 5.14% for the first, 5.67% for the second.

Going from `CO[C@@H]1CN(C)C(=O)c2ccc(NC(=O)C3CC3)cc2OC[C@@H](C)N(CC2CCOCC2)C[C@H]1C` to `CCCNC(=O)Nc1ccc2c(c1)OC[C@H](C)N(Cc1ccccc1)C[C@H](C)[C@H](OC)CN(C)C2=O`, the CPE inhibition rises from 0.64% to 14.2%.

Compared with `COC(=O)CCCCCCC(=O)Nc1ccc(C2OC(CSc3nc(-c4ccccc4)c(-c4ccccc4)o3)CC(c3ccc([N+](=O)[O-])cc3)O2)cc1` (configuration not stated), `COC(=O)[C@]12CCCCC=C1N(Cc1ccc(Cl)cc1Cl)C(=O)[C@H](CC(=O)NCc1cccc3ccccc13)C2` is higher in CPE inhibition: -6.28% for the first, -2.75% for the second.

First: CCCNC(=O)[C@H]1[C@H](CO)[C@H]2Cn3c(ccc(-c4cccc(F)c4)c3=O)[C@@H]1N2C(=O)CC
Second: CCOC(=O)[C@]12CCCC=C1N(Cc1ccc(Cl)cc1Cl)C(=O)[C@H](CC(=O)N1CCCCC1)C2
The CPE inhibition of the first is lower: 0.06% for the first, 4.66% for the second.

First: CN1c2ccc(Br)cc2[C@@H]2[C@@H](CCN2C(=O)C2CCCCC2)[C@H]1CO
Second: COC(=O)[C@]12CCCCC=C1N(Cc1ccc3c(c1)OCO3)C(=O)[C@H](CC(=O)N1CCOCC1)C2
The CPE inhibition of the first is lower: 8.19% for the first, 8.62% for the second.

Compared with `COC(=O)[C@]12CCCCC=C1N(Cc1ccc3c(c1)OCO3)C(=O)[C@H](CC(=O)NCc1cccs1)C2`, `CCOC(=O)[C@]12CCCC=C1N(Cc1ccc3c(c1)OCO3)C(=O)[C@H](CC(=O)N1CCN(C(=O)c3ccco3)CC1)C2` is higher in CPE inhibition: -4.45% for the first, -2.94% for the second.

Work on `CCOC(=O)[C@]12CCC=C1N(Cc1ccco1)C(=O)[C@H](CC(=O)N1CCSCC1)C2` yielded a CPE inhibition of -4%.

For `Cc1ccc(-n2c(SCC(=O)N3CCC(C(=O)O)CC3)nc3ccccc3c2=O)cc1C`, the CPE inhibition was 31.6% (active).
With `C=CCOc1ccccc1CNn1c(C)n[nH]c1=S` the CPE inhibition was 25.4% (active).
In the case of `CCOc1ccccc1Nc1ccc2nonc2c1[N+](=O)[O-]`, the CPE inhibition is reported as 22.7% (active).
For `O=S(=O)(Cc1ccccc1)N1CCCCN2[C@@H](CO)[C@H](c3ccc(-c4ccccc4)cc3)[C@@H]2C1`, the CPE inhibition was 59% (active).
In the case of `Cc1cccc(-c2ccc([C@@H]3[C@@H](CO)N4CCCCN(S(=O)(=O)c5cccs5)C[C@H]34)cc2)c1`, the CPE inhibition is reported as 32.7% (active).
With `O=C(O)C[C@@H]1CC[C@H](NC(=O)CCN2CCCCC2)[C@H](CO)O1` the CPE inhibition was 20.1% (active).
With `O=C(C1CCN(S(=O)(=O)c2ccc(Br)s2)CC1)N1CCN(C2CCCCC2)CC1` the CPE inhibition was 66.2% (active).
In the case of `C[C@H]1CCCCO[C@H](CN(C)Cc2ccccc2)[C@@H](C)CN([C@@H](C)CO)C(=O)c2cc(NC(=O)c3ccccc3)ccc2O1`, the CPE inhibition is reported as 48.2% (active).
For `C[C@@H]1CN([C@@H](C)CO)C(=O)c2cc(NC(=O)Cc3ccccc3)ccc2O[C@H]1CN(C)CC1CC1`, the CPE inhibition was 31.5% (active).
In the case of `C[C@@H]1CN([C@H](C)CO)C(=O)c2cc(NC(=O)C3CCCCC3)ccc2O[C@@H]1CN(C)CC1CCCCC1`, the CPE inhibition is reported as 22.8% (active).
For `C[C@H](CO)N1C[C@H](C)[C@@H](CN(C)CC2CC2)OCCCC[C@H](C)Oc2ccc(NC(=O)Cc3ccccc3)cc2C1=O`, the CPE inhibition was 57.8% (active).
With `CN1c2ccc(Br)cc2[C@@H]2[C@@H](CCN2C(=O)C2CCCC2)[C@H]1CO` the CPE inhibition was 99.1% (active).
With `COC(=O)[C@]12CCCCC=C1N(Cc1cccc3ccccc13)C(=O)[C@H](CC(=O)N1CCOCC1)C2` the CPE inhibition was 99.4% (active).
For `CCOC(=O)[C@]12CCC=C1N(Cc1ccccc1)C(=O)[C@H](CC(=O)N1CCCC1)C2`, the CPE inhibition was 29.8% (active).
For `CCOC(=O)[C@]12CCCC=C1N(Cc1ccc3c(c1)OCO3)C(=O)[C@H](CC(=O)NCc1cccs1)C2`, the CPE inhibition was 66.5% (active).
